42 compounds from PubChem BioAssay AID624138 (Broad Institute, 2012) can be followed below.

Screen size: about 17,000 compounds; about 35 (0.2%) were called active.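 How the source made its calls: active means compounds whose four printed spots each show fluorescence over background unusually high for their array block, chance value under 7%; inactive means the rest.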 Many of the other results were omitted from the sample, so actives are more common in it than they were.

The target in the assay is Signal transducer and activator of transcription 3 (Homo sapiens) (UniProt P40763). Nature of the assay: small molecules binding His-tagged STAT3 – biochemical, small molecule microarray, single point, set 2, primary screen (AID 624138). The note with it: anti-His fluorescence.
Chain of Signal transducer and activator of transcription 3 (Homo sapiens) (P40763 whole entry, looked up): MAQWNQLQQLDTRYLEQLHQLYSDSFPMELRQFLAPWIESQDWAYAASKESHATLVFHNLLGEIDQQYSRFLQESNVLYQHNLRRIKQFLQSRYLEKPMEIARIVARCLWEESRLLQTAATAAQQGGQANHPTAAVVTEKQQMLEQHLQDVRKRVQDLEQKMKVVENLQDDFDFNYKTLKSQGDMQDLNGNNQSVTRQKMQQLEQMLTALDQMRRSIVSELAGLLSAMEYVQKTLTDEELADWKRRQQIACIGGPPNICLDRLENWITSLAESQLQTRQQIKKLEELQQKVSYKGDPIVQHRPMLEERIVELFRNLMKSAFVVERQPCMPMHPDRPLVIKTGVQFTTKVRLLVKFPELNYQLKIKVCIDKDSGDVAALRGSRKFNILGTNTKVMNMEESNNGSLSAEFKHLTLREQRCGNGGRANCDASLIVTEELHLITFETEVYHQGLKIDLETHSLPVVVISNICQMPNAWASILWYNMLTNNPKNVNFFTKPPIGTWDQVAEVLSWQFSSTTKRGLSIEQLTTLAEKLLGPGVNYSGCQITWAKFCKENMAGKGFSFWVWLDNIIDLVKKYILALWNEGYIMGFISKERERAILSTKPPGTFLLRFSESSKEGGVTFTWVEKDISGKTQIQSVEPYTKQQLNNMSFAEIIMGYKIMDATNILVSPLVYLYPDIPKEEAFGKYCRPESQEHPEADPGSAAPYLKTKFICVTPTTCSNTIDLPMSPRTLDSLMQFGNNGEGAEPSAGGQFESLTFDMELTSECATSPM
As for `N#Cc1cccc(CSc2nnc(CCCO)n2-c2ccccc2)c1`, the compound was called inactive.

Take `C[C@H]1CN([C@@H](C)CO)C(=O)c2cc(NC(=O)Nc3ccccc3)ccc2O[C@@H]1CN(C)C(=O)Nc1ccccc1`: the compound was classed as inactive.

For the compound `OCc1nc2ccccc2n1CCOc1cccc(Cl)c1`, the compound was called inactive.

As to `C[C@@H]1CN([C@H](C)CO)C(=O)c2cccc(NS(=O)(=O)c3cn(C)cn3)c2O[C@@H]1CN(C)Cc1ccc(C(F)(F)F)cc1`, the result was inactive.

Turning to `C[C@@H]1CCCCO[C@H](CN(C)C(=O)C2CCCCC2)[C@@H](C)CN([C@@H](C)CO)C(=O)c2cc(NC(=O)Nc3ccccc3)ccc2O1`, the compound was classed as inactive.

Regarding `O=[N+]([O-])c1ccccc1/C=C/CN1CCC(O)CC1`, the outcome was inactive.

Regarding `CCOC(=O)c1ccc(COC(=O)c2cc(=O)[nH]c3ccccc23)o1`, the call was inactive.

On to `NC(=O)CSc1nnc(-c2ccccc2F)n1-c1ccccc1`, for which the compound was classed as inactive.

Turning to `Cc1noc(C)c1NC(=O)Nc1ccc2c(c1)CC(=O)N([C@H](C)CO)C[C@H](C)[C@H](CN(C)C(=O)NC(C)C)O2`, the result was inactive.

Turning to `C=C1CCC(C)C(C)(CCC2=CC(OC)OC2=O)C/C=C\C=C\1C(=O)O` (configuration not stated), the result was inactive.

As for `CC(C)NC(=O)Nc1ccc2c(c1)CC(=O)N([C@@H](C)CO)C[C@@H](C)[C@H](CN(C)Cc1ccc(C(F)(F)F)cc1)O2`, the outcome was inactive.

For `C[C@H](CO)N1C[C@H](C)[C@H](CN(C)C(=O)Nc2ccccc2)Oc2ccc(NC(=O)CCN3CCOCC3)cc2CC1=O`, the compound was called inactive.

For the compound `C[C@@H]1CN([C@@H](C)CO)C(=O)CCCn2cc(nn2)CO[C@H]1CN(C)Cc1cccc2c1OCCCO2`, the outcome was inactive.

On to `CC(C)NC(=O)Nc1ccc2c(c1)C(=O)N([C@H](C)CO)C[C@H](C)[C@@H](CN(C)C(=O)CCCN(C)C)OCCCC[C@@H](C)O2`, for which the result was inactive.

For the compound `C[C@H]1CCCCO[C@@H](CN(C)Cc2ccccc2)[C@@H](C)CN([C@@H](C)CO)C(=O)c2cc(NC(=O)CCCN(C)C)ccc2O1`, the result was inactive.

In the case of `OC[C@H]1O[C@@H](OCc2ccccc2)[C@H](O[C@@H]2OC[C@](O)(CO)[C@H]2O)[C@@H](O)[C@@H]1O`, the result was inactive.

With `COc1ccc(CCNc2nc(C)cc(C)n2)cc1OC`, the outcome was inactive.

Regarding `Cc1noc(C)c1NC(=O)N(C)C[C@@H]1OCCCC[C@@H](C)Oc2ccc(NC(=O)C3CCCCC3)cc2C(=O)N([C@H](C)CO)C[C@@H]1C`, the call was inactive.

On to `COc1ccc(OC)c(NC(=O)c2cnn(-c3ccccc3Cl)c2NC(=O)c2ccco2)c1`, for which the result was inactive.

On to `O=C(NCc1ccco1)c1nc2ncccn2n1`, for which the result was inactive.

With `Cc1ccc(Cn2c(NCc3nc4ccccc4n3C)nc3ccccc32)cc1`, the compound was called inactive.

With `C[C@@H]1CN([C@@H](C)CO)C(=O)c2cc(N(C)C)ccc2O[C@@H](C)CCCCO[C@H]1CN(C)C(=O)CCCN(C)C`, the compound was called inactive.

In the case of `CCO[C@@H]1OC(C(=O)N2CCOCC2)=C[C@H](C)[C@H]1CCCO`, the compound was classed as inactive.

Take `C[C@@H]1CCCCO[C@@H](CN(C)Cc2ccc(Cl)c(Cl)c2)[C@@H](C)CN([C@@H](C)CO)C(=O)c2cc(NS(C)(=O)=O)ccc2O1`: the outcome was inactive.

As for `COc1ccc(-c2oc3cc(OC)ccc3c2C(=O)c2ccc(C#N)cc2)cc1`, the outcome was inactive.

With `C[C@@H]1CN([C@@H](C)CO)C(=O)c2cc(NS(C)(=O)=O)ccc2O[C@@H]1CN(C)C`, the compound was classed as inactive.

Consider `C[C@H](CO)N1C[C@H](C)[C@H](CN(C)S(=O)(=O)c2ccc(F)cc2)Oc2ncc(-c3ccc(F)cc3)cc2C1=O`, for which the result was inactive.

As for `C[C@H](CO)N1C[C@H](C)[C@@H](CN(C)S(=O)(=O)c2cccs2)Oc2ccc(NC(=O)Nc3cccc4ccccc34)cc2CC1=O`, the result was inactive.

Consider `COC(=O)C(C)N(C(=O)c1ccccc1[N+](=O)[O-])c1c(C)cccc1C` (configuration not stated), for which the compound was classed as inactive.

Take `Cc1noc(C)c1NC(=O)Nc1cccc2c1O[C@H](CN(C)C(=O)Nc1c(C)noc1C)[C@@H](C)CN([C@@H](C)CO)C2=O`: the outcome was inactive.

As for `C[C@H](CO)N1C[C@H](C)[C@H](CN(C)S(=O)(=O)c2cn(C)cn2)Oc2ccc(N(C)C)cc2C1=O`, the compound was classed as inactive.

Take `COCCCNC(=O)C(=O)c1cn(C)c2ccccc12`: the compound was classed as inactive.

Consider `C[C@H](CO)N1C[C@H](C)[C@H](CN(C)C)Oc2c(NS(=O)(=O)c3ccc(Cl)cc3)cccc2C1=O`, for which the compound was classed as inactive.

Regarding `C[C@@H]1CN([C@H](C)CO)C(=O)c2cc(NS(=O)(=O)c3ccccc3)ccc2O[C@@H](C)CCCCO[C@@H]1CN(C)C(=O)CCC(F)(F)F`, the compound was called inactive.

Take `CC1(C)CC[C@]2(C(=O)O[C@@H]3O[C@H](CO)[C@@H](O)[C@H](O)[C@H]3O)CC[C@]3(C)C(=CCC4[C@@]5(C)CC[C@H](O[C@@H]6O[C@H](C(=O)O)[C@@H](O[C@@H]7OC[C@H](O)[C@H](O)[C@H]7O)[C@H](O)[C@H]6O)C(C)(C)C5CC[C@]43C)C2C1` (some centres not stated): the compound was classed as inactive.

For the compound `OC(COc1ccc2ccccc2c1)Cn1cncn1` (configuration not stated), the outcome was inactive.

Consider `C[C@@H]1CN([C@H](C)CO)C(=O)c2cc(NC(=O)Nc3ccc4c(c3)OCO4)ccc2O[C@@H]1CN(C)Cc1ccc(C(F)(F)F)cc1`, for which the compound was called inactive.

As to `C[C@@H]1CCCCO[C@@H](CN(C)C)[C@@H](C)CN([C@H](C)CO)C(=O)c2cc(NC(=O)c3ccncc3)ccc2O1`, the compound was called inactive.

On to `C[C@@H]1CN([C@@H](C)CO)C(=O)c2cc(NS(C)(=O)=O)ccc2O[C@@H]1CN(C)C(=O)Nc1ccc(F)cc1`, for which the compound was classed as inactive.

As for `CC(C)(C)c1ccc(OCC(=O)Nc2cccc(NC(=O)c3ccccc3)c2)cc1`, the outcome was inactive.

In the case of `C[C@@H]1CN([C@@H](C)CO)C(=O)c2cc(NC(=O)Nc3ccc4c(c3)OCO4)ccc2O[C@@H]1CN(C)C(=O)Nc1ccc2c(c1)OCO2`, the result was inactive.

With `C[C@H]1CN([C@@H](C)CO)C(=O)c2cc(NS(=O)(=O)c3cn(C)cn3)ccc2O[C@H]1CN(C)CC1CCCCC1`, the result was inactive.
